Measured values as given in PubChem BioAssay AID493203 (National Center for Advancing Translational Sciences (NCATS), 2011).
Results filed as inconclusive are left out. Activity calls are given as the source filed them. Calls come from the whole dose curve; as a rule, active = well fitted activation curve with a large enough effect; inconclusive = small, poorly fitted or top-dose-only effect; inactive = flat fitted curve, though single readings scatter.

Test: qHTS Assay for NPC1 Promoter Activators: Initial hit validation from the primary screen;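 for activity, positive = activation: reporter driven by the mutant form of the NPC1 promoter; % of control where 0% means no effect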
Conditions: Huh7 NPC1 promoter-luciferase reporter, luminescence, 24 h; series mostly up to 46.1 µM; activity, positive = activation: at the top concentration
From the text: NIH Chemical Genomics Center [NCGC] NIH Molecular Libraries Probe Production centers Network [MLPCN] MLPCN Grant: MH089375-01A1 Assay Submitter (PI): Yiannis A. Ioannou NCGC Assay Overview: Niemann Pick Type C (NPC) is a rare neurodegenerative lipidosis that is characterized by lipid storage in the endosomal/lysosomal system. Treatment modalities for this devastating disease are currently non-existent due to the severe obstacles associated with accessing the central nervous system with proteins or genes. The majority of mutations causing NPC disease are missense mutations that are distributed throughout the length of the NPC1 protein, with the most prevalent being the I1061T allele. Although NPC1 mutant proteins may be functional, they are typically trapped in the ER due to misfolding. […] We have developed and optimized a cell based luciferase reporter assay in 1536 well format for the identification of up-regulators of the mutant NPC1 promoter. This assay presents data on the validation of hits from the primary screen.
The NPC1 promoter is cloned in front of the luciferase reporter gene, therefore NPC promoter activation results in luciferase expression. Frozen stock of the NPC1 promoter transfected Huh7 cells were obtained from the laboratory of Dr. Yiannis Ioannou (The Mount Sinai School of Medicine, New York, NY). Cells were propagated and maintained at NCGC in medium containing RPMI-1640 supplemented with 10% FBS, 2mM L-glutamine, and 50ug/ml penicillin/streptomycin. Cells were harvested in and plated for assays in OP-MEM I reduced-serum medium supplemented with 10% FBS. The Amplite luciferase reporter gene assay kit was purchased from ABD Bioquest and prepared/stored according to manufacturers recommendations. qHTS Assay Setup: 1. Dispensed 5ul of Huh7 cells stably expressing NPC1-luciferase at a density of 1500 cells per well 1536-well plates. 2. Incubate cells at 37C, 5% CO2, and 95% humidity for 2 hours. 3. Transferred 23nl per well of compound in DMSO solution. 4. Incubated at 37C, 5% CO2, and 95% humidity for 24 hours. 5. Dispensed 3ul per well of Amplite reagent(ABD Bioquest) per well. 6. Incubate at ambient for 10 minutes. 7. Read using the luminescence protocol on the ViewLux plate reader (Perkin Elmer).
Potency is the fitted concentration of half-maximal effect.

activity, positive = activation, inactive:
O=C(CCCC(=O)N(CC(=O)NC1CCCCC1)c1cccc(F)c1)Nc1ccccn1 5.64%, Cc1nc(SCC(=O)NC(=O)NC(C)(C)C)nc(C)c1C 1.65%, NC(=O)C1(NC(=O)[C@@H]2CC3(CC(c4cccc(NC(=O)[C@@H]5CCC(=O)N5)c4)=NO3)CN2C(=O)c2ccccc2)CC1 (stereo not given in full) 3.18%, CCN(Cc1nc2cc(Cl)ccc2c(=O)[nH]1)C(=O)C1CC(=O)N(c2cccc3ccccc23)C1 (stereo not given) -2.69%, COc1cccc(CNC(=O)CN(c2cc(C)cc(C)c2)S(=O)(=O)c2c(C)noc2C)c1 -4.87%, Cc1ccccc1NC(=O)Cc1nc(COC(=O)CC(C)c2ccccc2)cs1 (stereo not given) -6.35%, CC(C)C(NC(=O)c1ccc([N+](=O)[O-])cc1Cl)C(=O)N1CCCC1 (stereo not given) 3.15%, COc1ccccc1OCCCC(=O)NCc1ccco1 -0.92%, O=C(O)C1=CC[C@@H](c2ccc(Cl)cc2)N(S(=O)(=O)c2ccc(Cl)cc2)[C@H]1c1ccccc1 -1.2%, Cc1ccc2nc(Nc3ccc(Cl)cc3)c3nncn3c2c1 4.35%, O=[N+]([O-])c1cnccc1Nc1ccc(F)cc1 9.68%, O=C(CCCN1C(=O)C(c2ccccc2)Oc2cccnc21)Nc1ccccc1Cl (stereo not given) -11.5%, O=C(/C=C/c1ccco1)NCC1OCCc2ccccc21 (stereo not given) 2.53%, Cc1nn(CCCC(=O)NCc2ccc(F)cc2)c(C)c1[N+](=O)[O-] 1.89%, COc1cccc(C(C(=O)NC2CCCC2)N(CCC(C)C)C(=O)CCC(=O)Nc2cc(C)on2)c1 (stereo not given) -13.5%, CC(=O)Nc1nnc(SCC(=O)NCCOc2ccccc2)s1 2.05%, O=C(C[N+]1(CC#Cc2ccccc2)CCCCC1)c1ccccc1 -0.776%, COCCNC(=O)C1CCC(CNS(=O)(=O)c2ccc(F)cc2)CC1 (stereo not given) 1.82%, COCCn1c(SCc2ccc(C(=O)OC)o2)nc2cc(Cl)ccc2c1=O -11%, NCCOc1ccccc1-c1ccccc1 0.267%, O=C(O)CSc1nnc(-c2ccncc2)n1CCc1ccccc1 6.07%, Cc1ccc(NC(=O)c2cccc(N3C(=O)CCC3=O)c2)nc1 8.48%, O=C(CCNC(=O)c1ccc(Br)o1)NCc1ccc(Cl)cc1 -0.949%, CCCCc1cc(=O)oc2cc(OCC(=O)N3CCOCC3)ccc12 5.92%, O=C(CCc1cccc(Cl)c1)NC1CCCN(Cc2ccccc2F)C1 (stereo not given) -12.9%, O=C(c1cc2cc([N+](=O)[O-])ccc2oc1=O)n1cccn1 9.78%

Potency, active:
O=C(COC(=O)c1ccc(-c2nnc(-c3ccccc3)o2)cc1)c1ccccc1 396 nM, CCOC(=O)c1ccc(-c2nnc(-c3ccc(Cl)cc3Cl)o2)cc1 2500 nM, COc1ccc(-c2nnc(SCC(=O)/C(C#N)=C(\C)N)o2)cc1 223 nM, Nc1ccc(C(=O)Nc2ccccc2N)cc1 15800 nM, CCCCCCOc1ccc(OC(=O)c2cccnc2)cc1 19900 nM, CCOC(=O)CSc1nc2cc(C)ccc2cc1C#N 499 nM, Cn1c(SCc2ccccc2)nnc1-c1cnccn1 15800 nM, N#C/C(=N\Nc1ccc(Cl)cc1)C(=N)N1CCCCC1 281 nM, O=C(COc1ccccc1F)Nc1ccc(-c2nc3ccccc3s2)cc1 250 nM, O=C(CSc1nnc(-c2ccccc2)o1)Nc1ccccc1F 250 nM, Cc1nc(-c2ccccn2)sc1C(=O)Nc1ccc(F)cc1F 15800 nM, COc1ccccc1C(=O)Nc1nnc(SCC(=O)NC2CCCC2)s1 705 nM, CCOC(=O)c1csc(COc2ccc(OC)cc2)n1 705 nM, N#CC/C(N)=N/NC(=O)CCCNc1ncc(C(F)(F)F)cc1Cl 15800 nM
